In all, about 5,500 compounds went through this assay and about 2,000 (36%) were called active. Another 18% or so got no clear call; they are omitted. Rule as the data show it: active = normalized growth mostly below about 0.91 (no sharp cut-off); inconclusive = no clear call, values can overlap the other calls; inactive = mostly above about 0.92. Some of the results follow.
Experiment: chemical genetic growth profiling, strain panel (AID 1159580);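 also: tested at 20 µM; growth read once vehicle control cultures reached saturation at 30 °C; 1 = growth at the plate median or of vehicle wells; lower values mean less growth of the strain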
Conditions: S. cerevisiae deletion strains, growth OD

Measured: normalized growth

Clc1cncc(Cl)c1N/N=C\C1CC2C=CC1C2 (stereo not drawn)
inactive: locus YAL013W, strain DEP1, active compounds read low 0.937 | locus YBR229C, strain ROT2, active compounds read low 0.939 | locus YCL061C, strain MRC1, active compounds read low 0.928 | locus YDL101C, strain DUN1, active compounds read low 0.926 | locus YDL134C, strain PPH21, active compounds read low 1.01 | locus YDR150W, strain NUM1, active compounds read low 0.915 | locus YEL061C, strain CIN8, active compounds read low 0.914 | locus YGR078C, strain PAC10, active compounds read low 0.967 | locus YJL187C, strain SWE1, active compounds read low 0.989 | locus YJR043C, strain POL32, active compounds read low 1 | locus YJR075W, strain HOC1, active compounds read low 0.935 | locus YLR058C, strain SHM2 (second series), active compounds read low 0.99 | locus YMR219W, strain ESC1, active compounds read low 0.988 | locus YMR263W, strain SAP30, active compounds read low 0.939 | locus YMR307W, strain GAS1, active compounds read low 0.878 | locus YNL153C, strain GIM3, active compounds read low 0.957 | locus YNL322C, strain KRE1, active compounds read low 0.986 | locus YNR030W, strain Alg12, active compounds read low 0.924 | locus YPL055C, strain LGE1, active compounds read low 0.872 | locus YPL241C, strain CIN2, active compounds read low 0.871
active: locus YHR030C, strain SLT2, active compounds read low 0.644 | locus YHR087W, strain rtc3, active compounds read low 0.874 | locus YLR039C, strain RIC1, active compounds read low 0.599 | locus YLR085C, strain ARP6, active compounds read low 0.74 | locus YLR262C, strain YPT6, active compounds read low 0.601 | locus YML094W, strain GIM5, active compounds read low 0.838 | locus YNL298W, strain CLA4 (second series), active compounds read low 0.799 | locus YPR135W, strain CTF4, active compounds read low 0.622
